{
  "source": "PubChem BioAssay (NCATS)",
  "note": "Inconclusive results are not listed. Active and inactive are the calls of the source. The call rests on the fitted dose curve; in most records, active means well fitted inhibition curve with a large enough effect; inconclusive means small, poorly fitted or top-dose-only effect; inactive means flat fitted curve, though single readings scatter. Potency means the concentration at half of the fitted maximal effect.",
  "data": [
    {"tested_on": "CP192", "assay": "qHTS profiling for inhibitors of Plasmodium falciparum proliferation (AID 504749); further: nearly all actives have a fitted effect of over 60% in size;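 on activity, negative = inhibition: 0% = DMSO vehicle and full inhibition = artemisinin control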", "conditions": "P. falciparum in erythrocytes, SYBR Green DNA, 72 h; series mostly up to 28.7 µM; activity, negative = inhibition: at the top concentration", "outline": "(§1)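 P. falciparum-infected erythrocytes (0.3% parasitemia, 2.5% hematocrit) incubated with compound 72 h at 37 C, 5% CO2. Parasite DNA detected by SYBR Green after lysis, overnight at room temperature; normalised to 0.29 uM artemisinin and DMSO.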", "values": [
      {"smiles": "C[C@@H](Cc1ccccc1)NCCC(c1ccccc1)c1ccccc1", "activity, negative = inhibition": "-0.542% [at 12.8 µM] (inactive)"},
      {"smiles": "O=c1c2ccccc2[se]n1-c1ccccc1", "activity, negative = inhibition": "1.32% (inactive)"},
      {"smiles": "CNC(=O)Oc1ccccc1C(=O)Nc1ccccc1", "activity, negative = inhibition": "-9.31% (inactive)"},
      {"smiles": "CCC1C(C)=NN=C(c2ccc(OC)c(OC)c2)c2cc(OC)c(OC)cc21", "note": "(stereo not given)", "activity, negative = inhibition": "-2.22% (inactive)"},
      {"smiles": "N#CC(C#N)=Cc1cc(O)c(O)c(O)c1", "Potency": "13.5 µM (active)"},
      {"smiles": "CCC1(c2ccccc2)C(=O)NC(=O)N(C)C1=O", "note": "(stereo not given)", "activity, negative = inhibition": "-19.9% (inactive)"},
      {"smiles": "CC(N)Cc1ccc(O)cc1", "note": "(stereo not given)", "activity, negative = inhibition": "-0.643% (inactive)"},
      {"smiles": "CCOc1ccc2c3c1O[C@H]1[C@@H](O)C=C[C@H]4[C@@H](C2)N(C)CC[C@@]341", "activity, negative = inhibition": "-26.3% (inactive)"},
      {"smiles": "C[C@H]1CCC[C@H](O)CCCCCc2cc(O)cc(O)c2C(=O)O1", "activity, negative = inhibition": "-15.7% (inactive)"},
      {"smiles": "O=[N+]([O-])c1ccccc1", "activity, negative = inhibition": "-1.81% (inactive)"},
      {"smiles": "Oc1cc(Cl)c(Cl)cc1Cl", "activity, negative = inhibition": "-5.1% (inactive)"},
      {"smiles": "CN1CCCC(=C(c2cccs2)c2cccs2)C1", "activity, negative = inhibition": "-17.4% (inactive)"},
      {"smiles": "C/C(=C\\c1csc(C)n1)[C@@H]1C[C@@H]2O[C@]2(C)CCC[C@H](C)[C@H](O)[C@@H](C)C(=O)C(C)(C)[C@@H](O)CC(=O)O1", "Potency": "0.003 µM (active)"},
      {"smiles": "O[C@H]1[C@H]2[C@H](O)CCCN2C[C@H]1O", "activity, negative = inhibition": "-3.23% (inactive)"},
      {"smiles": "O=c1[nH]c(=O)n(Cl)c(=O)n1Cl", "activity, negative = inhibition": "2.61% (inactive)"},
      {"smiles": "CNC1(c2ccccc2Cl)CCCCC1=O", "note": "(stereo not given)", "Potency": "inactive"},
      {"smiles": "O=C(NCNC(=O)NC1C(=O)NC(=O)N1CO)NC1C(=O)NC(=O)N1CO", "note": "(stereo not given)", "activity, negative = inhibition": "5.96% (inactive)"},
      {"smiles": "[Cl-].[Cl-].[Hg+2]", "activity, negative = inhibition": "-15.4% (inactive)"},
      {"smiles": "CNC(=O)OCC[N+](C)(C)C", "activity, negative = inhibition": "11.1% (inactive)"},
      {"smiles": "CC12NC(Cc3ccccc31)c1ccccc12", "note": "(stereo not given)", "activity, negative = inhibition": "-25.6% (inactive)"},
      {"smiles": "CN1[C@@H]2CC[C@H]1CC(OC1c3ccccc3CCc3ccccc31)C2", "note": "(stereo not given in full)", "activity, negative = inhibition": "-2.6% [at 12.8 µM] (inactive)"},
      {"smiles": "Oc1cccc[c]1[Hg][Cl]", "Potency": "15.1 µM (active)"},
      {"smiles": "c1csc(C2(N3CCCCC3)CCCCC2)c1", "activity, negative = inhibition": "-4.85% (inactive)"},
      {"smiles": "COc1ccc2c3c1O[C@H]1C(=O)CC[C@H]4[C@@H](C2)N(C)CC[C@]314", "activity, negative = inhibition": "3.37% (inactive)"},
      {"smiles": "C[C@]12CCC(=O)C[C@@H]1CC[C@@H]1[C@@H]2CC[C@]2(C)[C@@H](O)CC[C@@H]12", "activity, negative = inhibition": "3.78% (inactive)"},
      {"smiles": "CCOP(=O)(OCC)O/C(=C/Cl)c1ccc(Cl)cc1Cl", "activity, negative = inhibition": "-2.52% (inactive)"},
      {"smiles": "[O]=[Cr](=[O])([OH])[O][Cr](=[O])(=[O])[OH]", "Potency": "inactive"},
      {"smiles": "Clc1ccccc1Cl", "activity, negative = inhibition": "6.21% (inactive)"},
      {"smiles": "C=CCN(C1=NCCN1)c1c(Cl)cccc1Cl", "activity, negative = inhibition": "1.84% (inactive)"}
    ]},
    {"tested_on": "CP194", "assay": "qHTS profiling for inhibitors of Plasmodium falciparum proliferation (AID 504749); further: nearly all actives have a fitted effect of over 60% in size;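 on activity, negative = inhibition: 0% = DMSO vehicle and full inhibition = artemisinin control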", "conditions": "P. falciparum in erythrocytes, SYBR Green DNA, 72 h; series mostly up to 28.7 µM; activity, negative = inhibition: at the top concentration", "outline": "as §1", "values": [
      {"smiles": "CCC1C(C)=NN=C(c2ccc(OC)c(OC)c2)c2cc(OC)c(OC)cc21", "note": "(stereo not given)", "activity, negative = inhibition": "-12.5% (inactive)"},
      {"smiles": "N#CC(C#N)=Cc1cc(O)c(O)c(O)c1", "Potency": "15.1 µM (active)"},
      {"smiles": "CCC1(c2ccccc2)C(=O)NC(=O)N(C)C1=O", "note": "(stereo not given)", "activity, negative = inhibition": "-5.19% (inactive)"},
      {"smiles": "CC(N)Cc1ccc(O)cc1", "note": "(stereo not given)", "activity, negative = inhibition": "-4.94% (inactive)"},
      {"smiles": "O=[N+]([O-])c1ccccc1", "activity, negative = inhibition": "2.79% (inactive)"},
      {"smiles": "Oc1cc(Cl)c(Cl)cc1Cl", "activity, negative = inhibition": "-6.18% (inactive)"},
      {"smiles": "C/C(=C\\c1csc(C)n1)[C@@H]1C[C@@H]2O[C@]2(C)CCC[C@H](C)[C@H](O)[C@@H](C)C(=O)C(C)(C)[C@@H](O)CC(=O)O1", "Potency": "0.0038 µM (active)"},
      {"smiles": "O[C@H]1[C@H]2[C@H](O)CCCN2C[C@H]1O", "activity, negative = inhibition": "0.532% (inactive)"},
      {"smiles": "O=c1[nH]c(=O)n(Cl)c(=O)n1Cl", "activity, negative = inhibition": "2.07% (inactive)"},
      {"smiles": "O=C(NCNC(=O)NC1C(=O)NC(=O)N1CO)NC1C(=O)NC(=O)N1CO", "note": "(stereo not given)", "activity, negative = inhibition": "-1.58% (inactive)"},
      {"smiles": "CNC(=O)OCC[N+](C)(C)C", "activity, negative = inhibition": "4.19% (inactive)"},
      {"smiles": "CCC1(c2ccccc2)C(=O)NC(=O)NC1=O", "activity, negative = inhibition": "0.398% (inactive)"},
      {"smiles": "c1csc(C2(N3CCCCC3)CCCCC2)c1", "activity, negative = inhibition": "-3.34% (inactive)"},
      {"smiles": "COc1ccc2c3c1O[C@H]1C(=O)CC[C@H]4[C@@H](C2)N(C)CC[C@]314", "activity, negative = inhibition": "-1.1% (inactive)"},
      {"smiles": "CN1C2CCC1CC(OC(c1ccccc1)c1ccc(Cl)cc1)C2", "note": "(stereo not given)", "Potency": "10.7 µM (active)"},
      {"smiles": "C[C@]12CCC(=O)C[C@@H]1CC[C@@H]1[C@@H]2CC[C@]2(C)[C@@H](O)CC[C@@H]12", "activity, negative = inhibition": "3.72% (inactive)"},
      {"smiles": "[O]=[Cr](=[O])([OH])[O][Cr](=[O])(=[O])[OH]", "Potency": "inactive"},
      {"smiles": "Clc1ccccc1Cl", "activity, negative = inhibition": "-2.8% (inactive)"},
      {"smiles": "C=CCN(C1=NCCN1)c1c(Cl)cccc1Cl", "activity, negative = inhibition": "-9.29% (inactive)"}
    ]},
    {"tested_on": "CP201", "assay": "qHTS profiling for inhibitors of Plasmodium falciparum proliferation (AID 504749); further: nearly all actives have a fitted effect of over 60% in size;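 on activity, negative = inhibition: 0% = DMSO vehicle and full inhibition = artemisinin control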", "conditions": "P. falciparum in erythrocytes, SYBR Green DNA, 72 h; series mostly up to 28.7 µM; activity, negative = inhibition: at the top concentration", "outline": "as §1", "values": [
      {"smiles": "C[C@@H](Cc1ccccc1)NCCC(c1ccccc1)c1ccccc1", "activity, negative = inhibition": "-10.6% [at 12.8 µM] (inactive)"},
      {"smiles": "O=c1c2ccccc2[se]n1-c1ccccc1", "activity, negative = inhibition": "2.49% (inactive)"},
      {"smiles": "CNC(=O)Oc1ccccc1C(=O)Nc1ccccc1", "activity, negative = inhibition": "-12.4% (inactive)"},
      {"smiles": "CCC1C(C)=NN=C(c2ccc(OC)c(OC)c2)c2cc(OC)c(OC)cc21", "note": "(stereo not given)", "activity, negative = inhibition": "-8.88% (inactive)"},
      {"smiles": "CCC1(c2ccccc2)C(=O)NC(=O)N(C)C1=O", "note": "(stereo not given)", "activity, negative = inhibition": "1.11% (inactive)"},
      {"smiles": "CC(N)Cc1ccc(O)cc1", "note": "(stereo not given)", "activity, negative = inhibition": "-2.06% (inactive)"},
      {"smiles": "CCOc1ccc2c3c1O[C@H]1[C@@H](O)C=C[C@H]4[C@@H](C2)N(C)CC[C@@]341", "activity, negative = inhibition": "-8.62% (inactive)"},
      {"smiles": "C[C@H]1CCC[C@H](O)CCCCCc2cc(O)cc(O)c2C(=O)O1", "activity, negative = inhibition": "-12.4% (inactive)"},
      {"smiles": "O=[N+]([O-])c1ccccc1", "activity, negative = inhibition": "-0.957% (inactive)"},
      {"smiles": "Oc1cc(Cl)c(Cl)cc1Cl", "activity, negative = inhibition": "1.83% (inactive)"},
      {"smiles": "CN1CCCC(=C(c2cccs2)c2cccs2)C1", "activity, negative = inhibition": "-8.02% (inactive)"},
      {"smiles": "O[C@H]1[C@H]2[C@H](O)CCCN2C[C@H]1O", "activity, negative = inhibition": "-3.81% (inactive)"},
      {"smiles": "O=c1[nH]c(=O)n(Cl)c(=O)n1Cl", "activity, negative = inhibition": "1.18% (inactive)"},
      {"smiles": "CNC1(c2ccccc2Cl)CCCCC1=O", "note": "(stereo not given)", "Potency": "inactive"},
      {"smiles": "O=C(NCNC(=O)NC1C(=O)NC(=O)N1CO)NC1C(=O)NC(=O)N1CO", "note": "(stereo not given)", "activity, negative = inhibition": "9.11% (inactive)"},
      {"smiles": "CNC(=O)OCC[N+](C)(C)C", "activity, negative = inhibition": "1.46% (inactive)"},
      {"smiles": "CC12NC(Cc3ccccc31)c1ccccc12", "note": "(stereo not given)", "activity, negative = inhibition": "0.535% (inactive)"},
      {"smiles": "CN1[C@@H]2CC[C@H]1CC(OC1c3ccccc3CCc3ccccc31)C2", "note": "(stereo not given in full)", "activity, negative = inhibition": "-5.51% [at 12.8 µM] (inactive)"},
      {"smiles": "CCC1(c2ccccc2)C(=O)NC(=O)NC1=O", "activity, negative = inhibition": "0.553% (inactive)"},
      {"smiles": "c1csc(C2(N3CCCCC3)CCCCC2)c1", "activity, negative = inhibition": "-0.563% (inactive)"},
      {"smiles": "COc1ccc2c3c1O[C@H]1C(=O)CC[C@H]4[C@@H](C2)N(C)CC[C@]314", "activity, negative = inhibition": "-0.332% (inactive)"},
      {"smiles": "C[C@]12CCC(=O)C[C@@H]1CC[C@@H]1[C@@H]2CC[C@]2(C)[C@@H](O)CC[C@@H]12", "activity, negative = inhibition": "-1.11% (inactive)"},
      {"smiles": "F/C(COc1ccc2c(c1)[nH]c1ccccc12)=C1/CN2CCC1CC2", "activity, negative = inhibition": "-13% (inactive)"},
      {"smiles": "CCOP(=O)(OCC)O/C(=C/Cl)c1ccc(Cl)cc1Cl", "activity, negative = inhibition": "-5.08% (inactive)"},
      {"smiles": "[O]=[Cr](=[O])([OH])[O][Cr](=[O])(=[O])[OH]", "Potency": "inactive"},
      {"smiles": "Clc1ccccc1Cl", "activity, negative = inhibition": "1.17% (inactive)"},
      {"smiles": "C=CCN(C1=NCCN1)c1c(Cl)cccc1Cl", "activity, negative = inhibition": "0.309% (inactive)"}
    ]}
  ]
}
